Experimental data published in PubChem BioAssay AID760 (NMMLSC, 2007).
Out of some 190,000 compounds screened, about 360 (0.19%) were called active. Roughly 2% stayed inconclusive and do not appear here. The list comes from a sample in which actives are over-represented; it also holds similar structures and randomly drawn compounds. A number with no mark means an inactive call.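 The calls were made as follows: active = GTP binding activity at least 20 points away from 100%, either lowered or raised; inconclusive = signal likely due to the compound's own green fluorescence; inactive = the rest.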

Biological target: Ras-related protein Rab-2A (Canis lupus familiaris) (UniProt P61105)
Assay: Rab2 wt fluorescent GTP binding changes, either direction – biochemical, dog, bead-based flow cytometry, multiplex, primary screen (AID 760);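 also: 0% = beads with excess unlabeled GTP and 100% = no-compound control corrected for plate trend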
Conditions: GST-Rab2 wt beads, Bodipy-GTP binding, at 10 µM

| SMILES | GTP binding activity |
| --- | --- |
| N/C(=N\OC(=O)COc1ccc([N+](=O)[O-])cc1)c1ccc(Br)cc1 | 98% |
| Cn1c(N)cc(-c2ccc(F)cc2)c(C#N)c1=O | 97% |
| Cc1ccc(SC(CC(=O)c2ccc(C(C)(C)C)cc2)C(=O)O)cc1 (stereo not drawn) | 78% (active) |
| Cc1cc(C)n(-c2ccc3nncn3n2)n1 | 102% |
| CC1CC(C)CN(C(=O)CSc2ccsc2[N+](=O)[O-])C1 (stereo not drawn) | 102% |
| Cc1ccc(C(=O)CS(C)(=O)=O)cc1 | 104% |
| CN(C)CCOCCOc1ccc(Cl)c2ccccc12 | 106% |
| O=C(/C=C/c1ccc(N2CCOCC2)cc1)c1ccccc1 | 97% |
| COc1ccc(N(CC(=O)NC2CCCC2)C(=O)CS(=O)CC(=O)Nc2ccc3c(c2)OCO3)cc1 (stereo not drawn) | 95% |
| CN(C)CCCn1c(SCCN2C(=O)c3ccccc3C2=O)nc2ccccc2c1=O | 95% |
| O=C(COc1cccc2ccccc12)Nc1cc(S(=O)(=O)N2CCOCC2)ccc1N1CCOCC1 | 98% |
| Cn1nc(-c2ccccc2)c(CO)c1Sc1ccccc1 | 93% |
| O=C(CCN1C(=O)c2ccccc2C1=O)NCCCn1ccnc1 | 101% |
| Cc1noc(C)c1S(=O)(=O)Nc1ccc(C(=O)N2CCN(c3ccc(F)cc3)CC2)cc1 | 96% |
| Cc1cc(NC(=O)CSc2nc3c(cc2C#N)CCCCC3)no1 | 94% |
| COc1ccc(C2CC(c3cccs3)Nc3nnnn32)cc1 (stereo not drawn) | 98% |
| CC(C)CCC(C)NC(=O)c1ccc2nccnc2c1 (stereo not drawn) | 97% |
| Cc1cc(CNCc2c(C(=O)N(C)Cc3ccccc3)nc3ccccn23)nn1C | 101% |
| CCc1nnc(NC(=O)CSc2nnnn2-c2cccc(C(C)=O)c2)s1 | 97% |
| COc1ccc(C/C(N)=N/OC(=O)c2ccco2)cc1OC | 101% |
| CN1C(=O)/C(=C/C=C2\SCCN2C)OC1=S | 98% |

| SMILES | GTP binding activity |
| --- | --- |
| O=C1NC2(CCCCCC2)C(=O)N1CCS(=O)(=O)Oc1ccccc1 | 96% |
| COc1ccc(CC(=O)N[C@@H](CCSC)c2nc3ccccc3[nH]2)cc1 | 99% |
| C=CCN(CC=C)S(=O)(=O)c1ccc(C(=O)Nc2sc3c(c2C(N)=O)CCCCC3)cc1 | 101% |
| CN(C)c1nc(-c2cccnc2)nc(-c2ccc(Cl)cc2)c1C#N | 98% |
| CCN(CC)c1ccc(C(=O)c2cnc(/N=C/N(C)C)s2)cc1 | 95% |
| CCN(CC(=O)NCc1cccs1)S(=O)(=O)c1ccc(NC(C)=O)cc1 | 96% |
| CC(=O)Nc1ccc(S(=O)(=O)Nc2nccc(/C=C/c3ccccc3F)n2)cc1 | 99% |
| COC(=O)c1ccc(CN2CCN(CCCc3ccccc3)C(CCO)C2)cc1 (stereo not drawn) | 97% |
| Cn1cc(-c2ccccc2)cc(C#N)c1=O | 98% |
| Cc1ccc(C2=NN(C(=O)COc3ncnc4ccccc34)C(c3ccco3)C2)cc1 (stereo not drawn) | 93% |
| CC(NC(=O)C(=O)N/N=C/c1ccc(Cl)cc1)c1ccccc1 (stereo not drawn) | 98% |
| NC(=O)COC(=O)c1sc2cc(F)ccc2c1Cl | 94% |
| COc1ncnc2sc3c(c12)CCCC3 | 102% |
| C/C=C/C=C/C(=O)OCC(=O)Nc1ccc(Cl)cc1 | 93% |
| CC(=O)Nc1ccc(OCCC[n+]2cccc(C(=O)[O-])c2)cc1 | 97% |
| COc1ccc(/C=N/NC(=O)c2ccncc2)cc1CN1CCCc2ccccc21 | 95% |
| Cc1ccc(Nc2c(F)c(F)c(F)c(F)c2C(=O)O)c(C)c1 | 131% [activator] (active) |
| Cc1nc(N2CCOCC2)sc1C(=O)NN | 100% |
| O=c1c(-c2ccccc2)cnc2n1CCS2 | 96% |
| COCCNc1nc2nonc2nc1N(C)Cc1ccc(C)cc1 | 95% |
| O=C(COC(=O)CNC(=O)c1ccccc1F)NCC(F)(F)F | 101% |

| SMILES | GTP binding activity |
| --- | --- |
| CCN(c1ccccc1)S(=O)(=O)c1ccc2[nH]c(=O)[nH]c2c1 | 99% |
| CC(C)=CCN1CCN(Cc2ccc(Oc3ncccn3)cc2)CC1CCO (stereo not drawn) | 100% |
| N#C/C(=C\c1ccc(-c2cccc([N+](=O)[O-])c2)o1)C(=O)NCCN1CCOCC1 | 92% |
| CCOC(=O)c1sc(NC(=O)CSc2nc(O)c(Cc3ccccc3)c(=O)[nH]2)nc1C | 93% |
| CCO/C=C1\C(=O)N(c2ccc(OCC)cc2)C(=O)c2ccccc21 | 93% |
| COc1cccc(CN(C)CC(=O)Nc2sc3c(c2C#N)CCC3)c1 | 92% |
| CCOC(=O)c1nc(Nc2ccc(C(=O)OC)cc2)c2ccccc2n1 | 77% (active) |
| Cc1cc(C2=NNC(=Nc3ccc(S(=O)(=O)N4CCOCC4)cc3)SC2)c(C)n1CC1CCCO1 (stereo not drawn) | 101% |
| Cc1ccnc(NS(=O)(=O)c2ccc(NC(=O)c3ccc(S(=O)(=O)N(C)C)cc3)cc2)n1 | 98% |
| CCc1ccccc1NC(=O)CSc1nnc(-c2ccncc2)o1 | 99% |
| NS(=O)(=O)c1ccc(NC(=O)COC(=O)c2ccco2)cc1 | 97% |
| CCNC(=O)COC(=O)/C=C/c1c(C)nn(Cc2cccc(OC)c2)c1Cl | 95% |
| C/C(=N\Nc1ncc(Cl)cc1Cl)c1cccs1 | 98% |
| O=C(Nc1ccc(F)c([N+](=O)[O-])c1)C1CC(=O)N(Cc2ccccc2)C1 (stereo not drawn) | 92% |
| CN(CCC1CCOCC1)Cc1cn[nH]c1-c1ccc(-c2ccccc2)cc1 | 96% |
| CCOc1ccccc1Nc1ccc(C(=O)O)cc1[N+](=O)[O-] | 99% |
| COC(=O)c1cc(NC(=O)c2cccnc2)ccc1N1CCOCC1 | 96% |
| C=CCN1C(=O)C(O)(CC(=O)c2ccccn2)c2ccccc21 (stereo not drawn) | 107% |
| Cc1ccc(NC(=O)Nc2cccc(C(F)(F)F)c2)nc1 | 103% |
| COc1ccc(-c2nn(-c3ccccc3)cc2CN2CCCO2)c(F)c1 | 100% |
| CC1CCCCC1NC(=O)CO/N=C/c1ccc(OC(F)F)cc1 (stereo not drawn) | 97% |
